Laboratory results: PubChem BioAssay (NCATS)
Inconclusive results are not listed. Calls of active or inactive are those of the source. Calls come from the whole dose curve; as a rule, active = well fitted cell-killing curve with a large enough effect; inconclusive = small, poorly fitted or top-dose-only effect, or effect the other way; inactive = flat fitted curve, though single readings scatter.

System: OV90
Experiment: Primary qHTS to identify gynecologic anti-cancer compounds using libraries of approved drugs and bioactive compounds (AID 1345084); note: nearly all actives have a fitted effect of over 55% in size
Conditions: Gynecologic cancer cell panel viability, ATPlite luminescence, 48 h; series mostly up to 57.5 µM
In short: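 Five-point cytotoxicity, 48 h drug exposure at 37 C, 5% CO2, on cells seeded 16 h beforehand. ATP content read by ATPlite luminescence.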
Potency is the fitted concentration of half-maximal effect.

| SMILES | Potency |
| --- | --- |
| CCCCCOc1ccccc1/C(=C\SC)n1ccnc1 | inactive |
| CCOC(=O)c1ccc(O)c(O)c1 | inactive |
| O=C(Nc1ccc(Cl)cc1)Nc1ccc(Cl)c(C(F)(F)F)c1 | 25.1 µM (active) |
| CCN(CC)CCOc1ccc(/C(=C(\Cl)c2ccccc2)c2ccccc2)cc1 | 14.1 µM (active) |
| Nc1c2ccccc2nc2ccccc12 | 28.2 µM (active) |
| CC[C@@]1(O)C(=O)OCc2c1cc1n(c2=O)Cc2c-1nc1ccccc1c2/C=N/OC(C)(C)C | 8.91 µM (active) |
| CC(C)C(C)(C)C(C)(C)C(C)(C)S | inactive |
| Nc1cccc2c(N)cccc12 | 20 µM (active) |
| CN1N=C(C(N)=O)CCC1=O | inactive |
| CCCC(=O)c1cc(O)c(O)cc1O | inactive |
| CCCCCCCCCCCCCCCC[n+]1ccccc1 | 31.6 µM (active) |
| CO[C@@H]1[C@@H](OC)[C@H](C)[C@@](O)(CC(=O)O)O[C@H]1[C@H](C)[C@H]1O[C@@]2(CC[C@@](C)([C@H]3CC[C@@](C)([C@@H]4O[C@@H]([C@H]5O[C@](C)(O)[C@H](C)C[C@@H]5C)C[C@@H]4OC4C[C@H](OC)[C@@H](OC)[C@H](C)O4)O3)O2)C[C@H](O)[C@H]1C (stereo not given in full) | 1.78 µM (active) |
| CC(NCCC(c1ccccc1)c1ccccc1)c1ccccc1 (stereo not given) | 28.2 µM (active) |
| CC[N+]1(CC)CCC(=C(c2ccccc2)c2ccccc2)C1C (stereo not given) | inactive |
| O=c1[nH]sc2cc(Cl)ccc12 | inactive |
